# According to PubChem BioAssay AID620 (Sanford-Burnham Center for Chemical Genomics, 2007):
# Out of some 87,000 compounds screened, about 360 (0.41%) were called active. Cut-off read from the data, not from the text of the source: active = cytotoxicity above about 50%; inactive = the rest. This excerpt belongs to a sample that is enriched for actives.
# Assay: cytotoxicity in HT1080 fibrosarcoma cells, cell-based, fluorescence readout (AID 620);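 note: cells exposed to compound overnight then 4 h with Alamar Blue; 0% = vehicle DMSO and 100% = killing control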
# Conditions: HT1080 viability, at 10 µM, active compounds read high
row,Compound,cytotoxicity
1,CCOC(=O)c1[nH]c(C)c(C(=O)Nc2cc(Cl)ccc2C)c1C,52% (active)
2,CC1CCCCC1NC(=O)CSc1nncs1 (stereo unspecified),-0.9% (inactive)
3,COc1ccc(C(=O)N2CCN(c3cccc(Cl)c3)CC2)c(OC)c1,15.6% (inactive)
4,COC(=O)c1ccccc1S(=O)(=O)Nc1ccc(OC)nc1,13% (inactive)
5,COc1ccc(C(=O)Nn2c(C)ccc2C)cc1OC,-1% (inactive)
6,CN1/C(=C\C(=O)c2ccco2)C(C)(C)c2ccccc21,9% (inactive)
7,CS(=O)(=O)N(CC(=O)N1CCN(c2ccccc2)CC1)C1CCCCC1,-5.1% (inactive)
8,CCc1cc(C)c(O)c(CC)n1,-4.2% (inactive)
9,CS(=O)(=O)c1nc(-c2ccccc2)cc(C(F)(F)F)n1,59.4% (active)
10,COC(=O)c1cc(NS(=O)(=O)c2ccc(OC)c(OC)c2)ccc1Cl,3.3% (inactive)
11,O=C(NC1CCCCCC1)c1cc2n(n1)C(C(F)(F)F)CC(c1ccco1)N2 (stereo unspecified),-4.1% (inactive)
12,COC(=O)C1=C(COc2ccccc2)NC(=O)NC1c1ccc2ccccc2c1 (stereo unspecified),-5.7% (inactive)
13,O=C(NC(Cc1ccc2c(c1)OCO2)C(=O)N1CCCC1C(=O)O)c1ccccc1 (stereo unspecified),3.5% (inactive)
14,C[C@@H](NC(=O)c1coc(=O)c(Br)c1)c1ccccc1,2.9% (inactive)
15,O=C(Nc1ccccc1N1CCCCC1)c1ncoc1-c1ccc(F)cc1,-6.7% (inactive)
16,CCC1=C2CC[C@H]3C(=O)N(CC)C(=O)[C@H]3[C@H]2[C@@]2(Cc3ccccc3)C(=O)N(CC3CC3)C(=O)N2C1=O,2.7% (inactive)
17,O=S(=O)(c1ccc2c(c1)nc(COc1ccc(Cl)cc1)n2CC1CCCO1)N1CCOCC1 (stereo unspecified),96.6% (active)
18,CCc1c(C)nc2ncnn2c1NCCc1ccccc1,-9.2% (inactive)
19,COc1ccc(-n2nnnc2-c2cccnc2)cc1,-4.2% (inactive)
20,CC(=O)N(Cc1ccc(F)cc1)C1=C(NCc2ccccc2)C(=O)c2ccccc2C1=O,92.6% (active)
21,OC(CCCCN1CCCCC1)c1ccccc1 (stereo unspecified),-4.7% (inactive)

row,Compound,cytotoxicity
1,COc1ccc(OC)c(C2=Nn3c(nnc3-c3cc(OC)c(OC)c(OC)c3)SC2)c1,64.1% (active)
2,CC(C)(C)C1(c2ccccc2)NC(=O)N(CC(=O)N2CCOCC2)C1=O (stereo unspecified),2.6% (inactive)
3,CC(C)(C)N(Cc1ccccc1)C(=O)c1ccc2c(c1)OCCO2,-6.6% (inactive)
4,O=c1cc(N2CCN(Cc3ccccc3)CC2)[nH]c(=O)n1-c1cccc(C(F)(F)F)c1,12.7% (inactive)
5,CCOC(=O)CSC1=C(C#N)C(c2ccc(Cl)cc2)CC(=O)N1 (stereo unspecified),2.7% (inactive)
6,COC(=O)c1ccc(C)c(NS(=O)(=O)c2ccc(OC)c(OC)c2)c1,4% (inactive)
7,COCCOC(=O)c1[nH]c2c(c1C)C(=O)CC(c1ccco1)C2 (stereo unspecified),67.1% (active)
8,CCCCCCCCCCn1c2c(c(=N)c3c1CCC3)CCC2,38.3% (inactive)
9,CCc1cc(=O)oc2cc(OCC(=O)N(CC)CC)c(Cl)cc12,2.2% (inactive)
10,CC1(C)CC(=O)C=C(NCCN2CCN(C(=O)Nc3ccc(Cl)cc3)CC2)C1,-6.1% (inactive)
11,CCCCCc1nnc(NC(=O)CS(=O)(=O)Cc2ccccc2)s1,-1.5% (inactive)
12,Cc1ccsc1C1NC(=O)c2c(sc3c2CCN(C)C3)N1 (stereo unspecified),9.6% (inactive)
13,COc1cccc(C(=O)Nc2ccc(F)cc2F)c1,-7.7% (inactive)
14,COCCNC(=O)C1(C)C=CCN1C(C)=O (stereo unspecified),-17.3% (inactive)
15,CCN(CC)C(=O)CN(C#N)c1nc(NC(C)C)nc(NC(C)C)n1,-2% (inactive)
16,CCOC(=O)c1cc(-c2ccc(C)o2)nn1CCC#N,0.3% (inactive)
17,O=C(CCCN1C(=O)c2ccccc2C1=O)Nc1ccc(S(=O)(=O)N2CCOCC2)cc1,14.1% (inactive)
18,Cc1c(C(=O)OCCOC(C)C)[nH]c2c1C(=O)CC(C)(C)C2,-5.6% (inactive)
19,COc1ccc(-c2noc(CN3CCCCC3)n2)cc1OC,11.9% (inactive)
20,O=C(CCN1C(=O)C2C3C=CC(C3)C2C1=O)N1CCN(c2ccc(F)cc2)CC1 (stereo unspecified),0.6% (inactive)
21,COc1ccc(-c2cc(-c3cccs3)c(C#N)c(SCC(=O)NCc3ccco3)n2)cc1,55.1% (active)

row,Compound,cytotoxicity
1,Nc1nc(SCc2ccc(Cl)cc2)[nH]c(=O)c1-c1ccccc1,1.6% (inactive)
2,COC(=O)c1sc(N)c(C(=O)OC)c1COC(=O)c1c(C)noc1C,50.8% (active)
3,COCCn1c(SCC(=O)NCc2cccs2)nnc1-c1ccc(OC)cc1,7.9% (inactive)
4,COc1ccc(N2CCN(c3ncnc4nc[nH]c34)CC2)cc1,-6.5% (inactive)
5,Cc1ccc(NC(=O)Cn2nnc(-c3ccccc3NC(=O)c3cccs3)n2)cc1,61.8% (active)
6,CC(=O)Oc1ccc2cc(-c3nc4ccccc4n3C)c(=O)oc2c1,-4.4% (inactive)
7,CC1CCC(C(C)C)C(OCC(O)CN2CCOCC2)C1 (stereo unspecified),2.7% (inactive)
8,Cc1c(C(=O)OC2CCC(C)CC2)[nH]c2c1C(=O)CCC2 (stereo unspecified),0.6% (inactive)
9,Clc1ccccc1-c1nnc2sc(-c3ccncc3)nn12,-1.3% (inactive)
10,Cc1ccccc1Cc1c(C)nc2nc(SCC(=O)NCc3ccco3)nn2c1C,-13.4% (inactive)
11,Nc1cccc(-c2nc3ccccc3[nH]2)c1,-3.9% (inactive)
12,COc1ccc(NC(=O)/C(Cl)=C(/Cl)S(=O)(=O)Cc2ccccc2)cn1,79.3% (active)
13,CC1=C(C)/C(=N/OC(=O)c2cccc([N+](=O)[O-])c2)C=CC1=O,7.5% (inactive)
14,CCC(=O)Nc1nonc1-c1nc2ccccc2n1Cc1ccc(Cl)c(Cl)c1,-2.7% (inactive)
15,CCOC(=O)c1[nH]c(C)c(C(=O)Nc2ccccc2C)c1C,61.8% (active)
16,Cc1cc(=O)oc(C)c1C(=O)N1CCN(c2ccc(F)cc2)CC1,5.9% (inactive)
17,COn1c(=O)c(-c2cccs2)[n+]([O-])c2ccccc21,-15.3% (inactive)
18,COc1ccc(OC)c(C2CC(=O)c3c([nH]c(C(=O)OC(C)C)c3C)C2)c1 (stereo unspecified),10.6% (inactive)
19,COc1ccc(OC)c(NC(=O)CN(c2ccc(C)cc2)S(=O)(=O)c2c(C)noc2C)c1,2.3% (inactive)
